Where “and” joins values, the source holds several entries; their conditions need not be identical. Equal entries are not always repeated. This is part of a sample that, as a whole, favours compounds with a hit. Of some 79,000 tested, about 15% had one in any assay. Calls of active or inactive are those of the source. Rule as the data show it: active = growth inhibition above about 70%; inactive = the rest.
Columns and labels:
[1] = NCI Yeast Anticancer Drug Screen. Data for the rad50 strain (AID 155);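 also: 0% = growth of vehicle-only cultures of the same strain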; conditions: S. cerevisiae rad50 strain growth inhibition, stronger effect = higher value; at 50.0 µM unless noted
How it was run: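 DNA repair mutant yeast, compound exposure, growth read-out; inhibition is taken relative to vehicle.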

[2] = NCI Yeast Anticancer Drug Screen. Data for the mec2-1 strain (AID 157); conditions: S. cerevisiae mec2-1 strain, stronger effect = higher value; at 50.0 µM unless noted
How it was run: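 Yeast mec2-1 mutant treated with compound. Readout: growth inhibition vs vehicle controls.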

[3] = NCI Yeast Anticancer Drug Screen. Data for the sgs1 mgt1 strain (AID 161);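 also: 0% = growth of cultures given vehicle only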; conditions: S. cerevisiae sgs1 mgt1 strain, stronger effect = higher value; at 50.0 µM unless noted
How it was run: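 Read-out: growth inhibition vs vehicle controls. Cells: mutant yeast strain deficient in DNA damage repair.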

[4] = NCI Yeast Anticancer Drug Screen. Data for the cln2 rad14 strain (AID 165);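 also: 0% = growth equal to vehicle treated cultures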; conditions: S. cerevisiae cln2 rad14 strain, stronger effect = higher value; at 50.0 µM unless noted
How it was run: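 cln2 rad14 yeast strain; compound exposure; growth inhibition read vs vehicle controls.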

[5] = NCI Yeast Anticancer Drug Screen. Data for the bub3 strain (AID 167); conditions: S. cerevisiae bub3 mutant strain, stronger effect = higher value; at 50.0 µM unless noted
How it was run: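 In this screen, a yeast mutant lacking normal mitotic checkpoint function is challenged with compound. Relative growth versus vehicle gives the inhibition value.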

[6] = NCI Yeast Anticancer Drug Screen. Data for the mlh1 rad18 strain (AID 175); conditions: S. cerevisiae mlh1 rad18 strain growth inhibition, stronger effect = higher value; at 50.0 µM unless noted
How it was run: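 Yeast w/ defined DNA-repair lesions; compound exposure; growth vs vehicle controls → % inhibition.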

Measured: growth inhibition

C[N+]1(CC(=O)c2ccc(Cl)cc2)CCOCC1
inactive: [1] 20.8% | [2] 7.45% | [3] 10.6% | [4] -20.9% | [5] 6.6% | [6] 28.1%

C=C1CC(COc2ccc3c(C)c(C)c(=O)oc3c2C)(c2ccccc2)OC1=O (stereo not given)
inactive: [1] 8.85% | [2] -3.75% | [3] 23.9% | [4] 4.85% | [5] 6.7% | [6] 21.4%

NC(=O)C(N)CC12CC3CC(CC(C3)C1)C2 (stereo not given)
inactive: [1] -6% | [2] -18.2% | [3] -10.6% | [4] 17.7% | [5] 10.7% | [6] -4.7%

CC(=O)c1oc2cc([N+](=O)[O-])c3ccccc3c2c1C
inactive: [1] 14.7% | [2] -8.55% | [3] 26.3% | [4] 11.6% | [5] -5.35% | [6] 40.1%

O=[N+]([O-])c1cccc(SSc2cccc([N+](=O)[O-])c2)c1
inactive: [1] 0.45% and -34.8% | [2] -16.1% and -57% | [3] -1.8% and -61.9% | [4] -2.95% and -12.7% | [5] -3.1% and -35.6% | [6] -1.3% and -65.8%

NCCSS(=O)(=O)O
inactive: [1] 3.25% | [2] 4.45% | [3] -17.7% | [4] -41.5% | [5] 0.45% | [6] -24.9%

CN(Cc1ccccc1)c1cc(=O)n(C)c(=O)[nH]1
inactive: [1] 7.3% | [2] 15.8% | [3] 35.8% | [4] 14% | [5] 25.6% | [6] -6.8%

O=c1n(CC2CO2)c(=O)n(CC2CO2)c(=O)n1CC1CO1 (stereo not given)
inactive: [1] -8.4% and -1.15% | [2] 11.6% and 8.65% | [3] 19.7% and -18.9% | [4] -25.3% and -6.25% | [5] 26.1% and -34% | [6] 28.1% and 2.45%

O=C(O)CCN(CCCCN(CCC(=O)O)CCC(=O)O)CCC(=O)O
inactive: [1] 4.7% | [2] 7.05% | [3] -10.7% | [4] 1.4% | [5] 1.25% | [6] -4.15%

O=C(Nc1cccc(Cl)c1)Oc1c([N+](=O)[O-])cc(Cl)cc1[N+](=O)[O-]
inactive: [1] 13.2% | [2] 6.75% | [3] 21.1% | [4] -12% | [5] 0.15% | [6] 28.3%

O=CC(NC(=O)N(CCCl)N=O)C(O)C(O)C(O)CO (stereo not given)
inactive: [1] -8% | [2] -2.3% | [3] 2.15% | [4] -1.7% | [5] -4.95% | [6] 5.75%

COc1cc(CC(C(=O)O)C(C)C(=O)c2ccc3c(c2)OCO3)cc(OC)c1OC (stereo not given)
inactive: [1] -4.75% | [2] 0.1% | [3] -11.9% | [4] -24.6% | [5] -10.4% | [6] -15.8%

NC(N)=NS(=O)(=O)c1ccc(NCc2c3ccccc3nc3ccccc23)cc1
inactive: [1] 41.2% | [2] 26.9% | [3] 38.4% | [4] 6.75% | [5] 46.5% | [6] 38.1%

CCN(CC)c1ccc(N=Nc2ccc(-c3nc4cccnc4o3)cc2)cc1
inactive: [1] -21.4% | [2] -19.2% | [3] -22.9% | [4] -1.7% | [5] 2.15% | [6] -39.3%

COS(=O)(=O)CC(O)(c1ccccc1)c1ccccc1
inactive: [1] 12.7% | [2] -2.3% | [3] 48.8% | [4] -14.6% | [5] -5.8% | [6] 6.05%

CSC1=NC(C(N)=O)C(N)N1C (stereo not given)
inactive: [1] -3.1% | [2] -16.4% | [3] 6.3% | [4] 17.4% | [5] 1.35% | [6] 12%

COC(=O)c1ccc(-n2cc(C(=O)OC)c([N+]#N)c2[O-])cc1
inactive: [1] 9.4% | [2] 11.6% | [3] -13.6% | [4] -13.6% | [5] 18.9% | [6] 16.6%

CN(Cc1ccc(Cl)cc1)N=Nc1ccc(C(=O)O)cc1
inactive: [1] -5.5% | [2] 4.4% | [3] 24.7% | [4] 25.8% | [5] 16.6% | [6] 24.6%

CN(C)c1ccc(/C=C/C=C2\C=Cc3ccccc32)cc1
inactive: [1] 0.55% | [2] -17.9% | [3] -6% | [4] -26.2% | [5] -0.25% | [6] -2.75%

CCCCCCCCCCCCCCCCCCNC(=S)N/N=C/c1ccccc1[N+](=O)[O-]
inactive: [1] -17.1% | [2] 2.75% | [3] -20.1% | [4] 4.95% | [5] -13.1% | [6] -7.65%

CC(C)CCC[C@@H](C)[C@H]1CC[C@H]2[C@@H]3CCC4=CC(=O)NCC[C@]4(C)[C@H]3CC[C@]12C
inactive: [1] 12.8% | [2] -3.25% | [3] 34.6% | [4] 27.2% | [5] -9.35% | [6] 15.9%

Cn1ccnc1Sc1c([N+](=O)[O-])ncn1C
inactive: [1] 3.3% | [2] 5.95% | [3] 3.25% | [4] 29.3% | [5] 32.5% | [6] 10.4%

CC(C)N1C(=O)c2cccc(Cl)c2C1=O (tested in a mixture with another compound)
inactive: [1] 10.8% | [2] 4.1% | [3] 37.3% | [4] 37.6% | [5] -7.85% | [6] 1.4%

COc1ccc(-c2nc(Sc3c([N+](=O)[O-])ncn3C)n[nH]2)cc1
inactive: [1] -1.25% | [2] 5.75% | [3] 3.7% | [4] 25.7% | [5] 12.5% | [6] -6.6%

NC(CC(=O)c1ccccc1NC=O)C(=O)O (stereo not given)
inactive: [1] 8.85% | [2] -1.4% | [3] -9.95% | [4] -48.6% | [5] -0.95% | [6] 3.25%

CC1=N[C@@H](C(=O)NCC(N)=O)Cc2c1[nH]c1ccccc21
inactive: [1] 11.7% | [2] 10.1% | [3] 8.65% | [4] -7.85% | [5] -4.25% | [6] 4.4%

O=C(Cc1ccccc1)NCCCN(CCCCN(CCCNC(=O)Cc1ccccc1)C(=O)OCc1ccccc1)C(=O)OCc1ccccc1
inactive: [1] -11.9% | [2] -11.6% | [3] -2.7% | [4] -7.4% | [5] -0.85% | [6] -27.6%

CCSc1nnc(SCC)c2c1ncn2CC
inactive: [1] 19.9% | [2] 5.8% | [3] 26.4% | [4] -39.8% | [5] 7.5% | [6] 9.05%

CC(=O)Nc1cc(Cl)ccc1[N+](=O)[O-]
inactive: [1] 8.95% | [2] 9.35% | [3] 27.9% | [4] 1.25% | [5] 17.4% | [6] 5.95%

O=C1NN(C(=O)c2ccccc2)C(c2ccccc2[N+](=O)[O-])c2c1c1ccccc1n2C(=O)c1ccccc1 (stereo not given)
inactive: [1] 28.9% | [2] 5.65% | [3] 5.2% | [4] -23.4% | [5] -4.05% | [6] 14.9%

CCCCCCCCCC(=O)N1CCCC(C)C1 (stereo not given)
active: [1] 99.5% | [2] 99.7% | [3] 99.6% | [4] 98.7% | [5] 99.2% | [6] 99.5%

Cc1c(=O)n(C)c2ccccc2[n+]1[O-]
inactive: [1] 7.9% | [2] 16.1% | [3] 11.7% | [4] -8.65% | [5] 7.1% | [6] 7.65%

CC1=Nc2ccccc2SC2(C1)C(C1COC(C)(C)O1)OC1OC(C)(C)OC12 (stereo not given)
inactive: [1] 7.4% | [2] 11.1% | [3] 21.1% | [4] 21.4% | [5] -9.55% | [6] 12.8%

CC(C)CCOC=O
inactive: [1] 38.1% | [2] 28.4% | [3] 22.8% | [4] 21.6% | [5] 24.9% | [6] 30.5%

O=C(c1ccccc1)C(Oc1ccccc1)c1ccccc1 (stereo not given)
inactive: [1] 39.5% | [2] 19.2% | [3] 37.8% | [4] 36% | [5] 6.9% | [6] 60%
